CYP2C19 activ – increases human CYP2C19 enzyme activity; P33261; recombinant CYP2C19, luciferin-H EGE luminescence; hits give high values; 0 = fully inhibited enzyme, 1 = untreated enzyme; activation factor at 5 µM; 96,000 tested, under 10 active; AID 1025;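 active = activation factor of at least 2 at 5 µM in the primary screen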;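 note: 0 = wells with 2.5 mM tranylcypromine and 1 = vehicle-only wells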
CYP2C9 act – increases human cytochrome P450 2C9 activity; AID 1024; activation factor at 5 µM; P11712; recombinant CYP2C9, luciferin-H conversion, luminescence; hits give high values; factor 1 = untreated enzyme, 0 = blocked; actives 1.4% (n = 96,000);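 active = activation factor of 2 or more for CYP2C9 at a 5 µM dose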;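 note: 0 = sulfaphenazole-blocked wells and 1 = vehicle-only wells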
Target sequence (P11712 whole entry, looked up): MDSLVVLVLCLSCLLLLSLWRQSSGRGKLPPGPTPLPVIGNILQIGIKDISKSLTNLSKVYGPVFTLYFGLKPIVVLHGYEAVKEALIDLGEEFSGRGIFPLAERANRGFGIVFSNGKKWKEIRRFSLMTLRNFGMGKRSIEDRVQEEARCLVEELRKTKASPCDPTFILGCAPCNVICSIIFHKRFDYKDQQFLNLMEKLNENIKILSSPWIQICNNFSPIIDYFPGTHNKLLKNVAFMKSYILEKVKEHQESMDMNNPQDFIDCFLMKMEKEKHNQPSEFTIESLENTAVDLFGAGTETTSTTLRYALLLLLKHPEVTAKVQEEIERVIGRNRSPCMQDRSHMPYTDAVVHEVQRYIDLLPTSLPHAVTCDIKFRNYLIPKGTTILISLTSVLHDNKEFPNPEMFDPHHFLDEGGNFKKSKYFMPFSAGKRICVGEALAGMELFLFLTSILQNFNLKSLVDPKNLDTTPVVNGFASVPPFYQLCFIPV
CYP2C19 inhib – blocks human cytochrome P450 2C19. P33261. inhibition, % at 5 µM. actives 21% (n = 96,000). AID 778. CYP2C19 Supersomes, luciferin-H EGE luminescence, 30 min;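 active = CYP2C19 inhibition above a set limit at 5 µM in the primary screen, cut at about 50% in these data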;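 note: plate controls were negative control wells for no effect and 2.5 mM tranylcypromine positive control for full effect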
CYP2C9 inhib – blocks human cytochrome P450 2C9 | P11712 | CYP2C9 Supersomes, luciferin-H conversion, luminescence | inhibition, % at 5 µM | actives 20% (n = 96,000);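 active = blocking of liver enzyme CYP2C9 beyond about 50% at 5 µM, limit read from the data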
PLAP activator – activates human placental alkaline phosphatase | activation fold at 20 µM | AID 696 | purified PLAP enzyme, luminescent substrate read-out; hits give high values | actives 1.2% (n = 96,000) | P05187; in the data active = activation fold above about 2
An asterisk follows results filed as active. Hits are enriched below; roughly 31% of the tested compounds scored in any of these assays.

SMILES | CYP2C19 activ | CYP2C9 act | CYP2C19 inhib | CYP2C9 inhib | PLAP activator
C=CCNC(=O)C1CC(=O)N(c2ccc(OCC(=O)Nc3ccc(C)cc3)cc2)C1 (stereo not drawn) | 1.1 | 0.8 | -9 | 21 | 1
CCCSc1nc(N)cc(=O)[nH]1 | 0.9 | 1 | 6 | -3 | 1.1
O=C(O)c1cc(S(=O)(=O)N2CCCCCC2)ccc1Cl | 1.1 | 1.1 | -13 | -15 | 0.9
Cc1oc2cc3oc(=O)c4c(c3cc2c1C)CCC4 | 0.4 | 1 | 63* | -4 | 1
CCCC1C(C#N)=C(N)Oc2n[nH]c(C(C)(C)C)c21 (stereo not drawn) | 0.1 | 0.3 | 93* | 70* | 1.4
CCCCCCC1CC(CSC(=N)N)OC1=O (stereo not drawn) | 0.2 | 1 | 79* | 3 | 0.7
CCc1sc(N2C(=O)C3C4CCC(C4=C(C)C)C3C2=O)nc1-c1ccccc1 (stereo not drawn) | 0.9 | 1.3 | 15 | -33 | 1.4
COC(=O)c1c(NC(=O)CSc2nnnn2-c2ccccc2)sc2c1CCC(C)C2 (stereo not drawn) | 0.6 | 0.3 | 41 | 71* | 1.1
O=c1ccc(/C=C/c2ccccc2)nn1Cc1ccccc1 | 0.7 | 0.4 | 31 | 64* | 0.9
O=c1c2ccccc2nnn1CSc1nnc2ccccn12 | 0.5 | 1.1 | 48 | -9 | 0.8
CCOC(=O)c1[nH]nc2c1C(=O)N(CC)C2=O | 0.9 | 0.9 | 10 | 12 | 0.9
Cc1cc(C(=O)CN2C(=O)CCC2=O)c(C)n1Cc1ccccc1 | 0.4 | 0.6 | 62* | 37 | 1.3
CCCn1c(N)c(N2CCCCC2)c(=O)n(CC(=O)Nc2ccc(OC(F)(F)F)cc2)c1=O | 1.2 | 1 | -16 | 3 | 1
CCOc1ccc(C(=O)Nc2cnn(Cc3ccc(Cl)c(Cl)c3)c2)cc1 | 0.6 | 0.8 | 36 | 20 | 0.7
O=C(NCCCN1CCCC1=O)c1cncc(Br)c1 | 1.1 | 1.1 | -13 | -8 | 1.2
O=C(O)c1cc2nc(C3CC3)cc(C(F)(F)F)n2n1 | 1.1 | 1.1 | -9 | -13 | 1.3
CCOC(=O)c1cc(CC)sc1NC(=O)C(c1ccccc1)c1ccccc1 | 0.9 | 0.6 | 6 | 40 | 1.1
COc1ccc(N2CCN(C(=O)C(C)(C)Oc3ccc(Cl)cc3)CC2)cc1 | 0.3 | 0.1 | 74* | 90* | 1.5
CCc1c(C)nc(Nc2nc(C)c3cc(OC)ccc3n2)[nH]c1=O | 0.9 | 0.9 | 10 | 14 | 1.3
CCOC(=O)c1c(C)c(C(=O)N2CCN(c3cccc(Cl)c3)CC2)c(C)n1C | 0.3 | 0.3 | 67* | 74* | 1.2
Cc1[nH]nc2c1C(c1ccc(F)cc1)C1=C(CC(C)(C)CC1=O)N2 (stereo not drawn) | 0.7 | 0.8 | 26 | 19 | 0.9
Clc1ccc2nc3ccccn3c2c1 | 0.8 | 1.1 | 15 | -8 | 1
CCOC(=O)C1CCN(Cc2nc3ccccc3c(=O)n2-c2ccc(F)cc2)CC1 | 0.9 | 0.3 | 13 | 68* | 1.5
c1ccc(N2CCCCC2)c(NC2=NCCC2)c1 | 0.9 | 0.8 | 6 | 18 | 1
COc1cc2nc(COc3ccc(C#N)cc3)n(CC#N)c(=O)c2cc1OC | 0.8 | 0.7 | 22 | 35 | 1.5
SMILES | CYP2C19 activ | CYP2C9 act | CYP2C19 inhib | CYP2C9 inhib | PLAP activator
COc1ccc(NC(=O)N2CCn3c2nc2ccccc23)cc1 | 0.5 | 0.3 | 49 | 71* | 1
CCN(CC)c1ccc(NC(=O)CCCCCN2C(=O)c3ccccc3C2=O)cc1 | 0.8 | 0.2 | 19 | 76* | 1.2
COC(=O)CSc1nnnn1-c1cccc2ccccc12 | 0.7 | 3.2* | 31 | -221 | 1.1
Cc1cc(N2CCN(S(=O)(=O)c3ccc4c(c3)OCCO4)CC2)n2ncnc2n1 | 0.8 | 1 | 16 | 3 | 1.4
Cc1cc2oc(=O)c3c(c2cc1OCc1nn[nH]n1)CCCC3 | 0.9 | 0.6 | 13 | 38 | 0.8
Cc1ccc2[nH]c3c(=O)n(CCCN4CCOCC4)cnc3c2c1 | 0.3 | 1 | 68* | -1 | 1.4
COc1cc(OC)c(C2CC(=O)N3CN(c4ccccc4)CSC3=C2C#N)cc1OC (stereo not drawn) | 0.9 | 0.6 | 15 | 38 | 1.2
Cc1cccc(/N=C/c2c(O)c3ccccc3oc2=O)n1 | 0.8 | 1 | 16 | -2 | 1
Cc1cc(NCCCN2CCOCC2)n2nc(C)c(-c3ccccc3)c2n1 | 0.7 | 0.3 | 32 | 71* | 1.6
COc1ccc(NC(=O)c2cc(OC)c(OC)c(OC)c2)cn1 | 0.4 | 0.6 | 56* | 42 | 1.1
O=S(=O)(Nc1nc2ccc(S(=O)(=O)N3CCCC3)cc2s1)c1ccc(F)cc1 | 1 | 0 | 2 | 100* | 1.4
COc1cc2oc3ccccc3c2cc1N(CC(=O)N(C)C)S(=O)(=O)c1ccc(C)cc1 | 0.5 | 0.4 | 45 | 63* | 1.6
COc1cc(/C=C/c2cc(OC(C)=O)c3ccccc3n2)c(OC(C)=O)c([N+](=O)[O-])c1 | 0.2 | 0.2 | 75* | 79* | 0.9
Cc1ccc(NS(=O)(=O)c2ccc(OCC(=O)N3CCOCC3)cc2)cc1 | 0.4 | 0.5 | 57* | 47 | 1.3
CCCCc1ccc(NS(=O)(=O)c2cccs2)cc1 | 0.5 | 0.4 | 49 | 59* | 1.2
CCC(=O)n1nc(-c2ccc(Cl)cc2)nc1NCc1ccccc1 | 0.9 | 0.5 | 8 | 50* | 0.9
O=C(COc1ccccc1)NCc1ccccc1 | 0.3 | 0.9 | 74* | 9 | 0.9
N#CN=C1SCCS1 | 1.2 | 1.2 | -22 | -20 | 0.7
Cc1ccc(S(=O)(=O)Nc2cc(C)nn2-c2ccccc2)cc1 | 1 | 0 | 4 | 100* | 1
Cc1ccc(S(=O)(=O)N(Cc2ccc(F)cc2)Cc2ccco2)cc1 | 0.8 | 0.9 | 21 | 13 | 1
Cc1noc(C)c1CN1C(=O)NC(Cc2ccccc2)(Cc2ccccc2)C1=O | 0.9 | 0.9 | 11 | 12 | 1
COC(=O)c1ccc(NC(=O)CN(c2ccc(C)cc2)S(=O)(=O)c2c(C)nn(C)c2C)cc1 | 0.9 | 0.7 | 14 | 26 | 0.9
CCOC(=O)c1c(C)oc2cc(Br)c(OC)cc12 | 0.9 | 1 | 8 | 3 | 1
NC(=O)CSc1nc(N)c2c3c(sc2n1)CCCCC3 | 0.3 | 0.7 | 67* | 35 | 0.9
CCOc1ccccc1N1CCN(Cc2ccc(OC)c(OC)c2)CC1 | 0.9 | 1.2 | 8 | -19 | 1.1
CCOC(=O)C1CCCCN1Cc1cc(OC)ccc1OC (stereo not drawn) | 0.5 | 0.9 | 46 | 15 | 1.1
O=C(NCc1ccccc1Cl)C1CCCN(S(=O)(=O)c2cnc[nH]2)C1 (stereo not drawn) | 0 | 0.1 | 96* | 92* | 1.2
CCCN1Cc2cccc(C(=O)Nc3ccc(C)cc3)c2C1=O | 1 | 0.9 | 0 | 14 | 1.1
